From the supplement of paper PMC5919970
Structures can show the parent of a compound that is named as a salt. The full ranking holds about 2,000 compounds; the median of “fractional viability relative to vehicle” is about 0.92, and the lowest 2% start at about 0.11. This excerpt belongs to a sample that is enriched for the lowest values.

System: TYKNU
Assay: fractional viability relative to vehicle; TYKNU is a high-grade serous ovarian cancer line; higher = less growth inhibition
Details: 72 h, genotype: OPA1 knockout (sgOPA1 #2)
Procedure, shortened: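 TYKNU control cells or lentiCRISPRv2 knockout derivatives were seeded at 500 cells per well into drug-stamped 384-well plates holding a ~2100-compound library at 2 or 10 μM, in duplicate. Cells were grown at 37 °C in 5% CO2 in RPMI 1640 with 10% FBS, and drug treatment lasted 72 h. Viability was read by Cell Titer Glo luminescence. Duplicate treatment wells were averaged and normalised to duplicate control wells from the same plate position.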

Structure (SMILES) | fractional viability (2uM) | fractional viability (10uM)
C[N+]1(C)[C@@H]2C[C@@H](OC(=O)[C@H](CO)c3ccccc3)C[C@H]1[C@@H]1O[C@@H]12 [Methscopolamine] | 0.982 | 0.966
CN1[C@@H]2C[C@@H](OC(=O)[C@H](CO)c3ccccc3)C[C@H]1[C@@H]1O[C@@H]12 [Scopolamine HBr] | 1.29 | 0.892
C[C@]12N[C@H](Cc3ccccc31)c1ccccc12 [MK-801 (Dizocilpine)] | 1.04 | 0.956
CC(=O)O[C@H]1C[C@@H]2CC[C@@H]3[C@H](CC[C@@]4(C)[C@H]3C[C@H]([N+]3(C)CCCCC3)[C@@H]4OC(C)=O)[C@@]2(C)C[C@@H]1[N+]1(C)CCCCC1 [Pancuronium dibromide] | 1 | 0.976
CN1[C@@H]2CC(O)C[C@H]1[C@@H]1O[C@@H]12 (stereo not given in full) [Scopine] | 0.96 | 0.768
Cc1sc2c(c1C)C(c1ccc(Cl)cc1)=N[C@@H](CC(=O)Nc1ccc(O)cc1)c1nnc(C)n1-2 | 0.634 | 0.619
Nc1nc(N)nc(NC2CC2)n1 [Cyromazine] | 1.01 | 0.994
c1cc2c(cc1[C@H]1OC[C@H]3[C@@H]1CO[C@@H]3c1ccc3c(c1)OCO3)OCO2 [Sesamin] | 1.06 | 0.894
CC1=C(O)C(=O)C=C2C1=CC=C1[C@@]2(C)CC[C@@]2(C)[C@@H]3C[C@](C)(C(=O)O)CC[C@]3(C)CC[C@]12C [Celastrol] | 0.123 | 0.0841
CN1CCC(c2c[nH]c3ccc(O)cc23)CC1 | 0.838 | 0.922
O=C1CC[C@@]2(O)[C@H]3Cc4ccc(O)c5c4[C@@]2(CCN3CC2CC2)[C@H]1O5 [Naltrexone HCl] | 1.07 | 1.12
C=CC[C@]1(O)CC[C@H]2[C@@H]3CCC4=CC(=O)CCC4=C3C=C[C@@]21C [Altrenogest] | 0.97 | 0.84
C[C@H]1CNCCc2ccc(Cl)cc21 [Lorcaserin HCl] | 1.04 | 1.02
Cn1c(CCCC(=O)O)nc2cc(N(CCCl)CCCl)ccc21 [Bendamustine HCl] | 1.1 | 1.11
C1=C2CCCN[C@H]2[C@@H]2C[C@H]1[C@H]1CCCCN1C2 [Aloperine] | 1.02 | 0.89
CCN1CCN(C(=O)Cc2ccc(Nc3ncc(F)c(Nc4ccc(C(=O)Nc5ccccc5Cl)cc4)n3)cc2)CC1 [Aurora A Inhibitor I] | 1.03 | 0.0801
CN[C@@H]1C[C@H]2O[C@@](C)([C@@H]1OC)n1c3ccccc3c3c4c(c5c6ccccc6n2c5c31)C(=O)NC4 [Staurosporine] | 0.264 | 0.0922
CCCN1C[C@H](CSC)C[C@@H]2c3cccc4[nH]cc(c34)C[C@H]21 [Pergolide mesylate] | 0.978 | 0.96
O=C(Oc1ccc([N+](=O)[O-])cc1)N1CCC(C(O)(c2ccc3c(c2)OCO3)c2ccc3c(c2)OCO3)CC1 | 0.994 | 0.739
C=CCN1CC[C@]23c4c5ccc(O)c4O[C@H]2C(=O)CC[C@@]3(O)[C@H]1C5 [Naloxone HCl] | 0.816 | 0.957

Structure (SMILES) | fractional viability (2uM) | fractional viability (10uM)
C[C@@H]1CC[C@@]2(OC1)O[C@H]1C[C@H]3[C@@H]4CC=C5C[C@@H](O[C@@H]6O[C@H](CO)[C@@H](O[C@@H]7O[C@@H](C)[C@H](O)[C@@H](O)[C@H]7O)[C@H](O)[C@H]6O[C@@H]6O[C@@H](C)[C@H](O)[C@@H](O)[C@H]6O)CC[C@]5(C)[C@H]4CC[C@]3(C)[C@H]1[C@@H]2C [Dioscin] | 0.289 | 0.0918
CC[C@@H]1/C=C/C=C/C[C@H](C)[C@H](O)[C@](C)(O)C(=O)[C@H](C)[C@@H](O)[C@H](C)C(=O)[C@H](C)[C@@H](O)[C@H](C)/C=C/C(=O)O[C@H]2[C@@H](C)[C@@H](CC1)O[C@@]1(CC[C@@H](C)[C@@H](C[C@H](C)O)O1)[C@@H]2C [Oligomycin A] | 1.01 | 0.871
Cc1cc(SCc2sc(-c3ccc(C(F)(F)F)c(F)c3)nc2C)ccc1OCC(=O)O | 0.824 | 0.75
CC(=O)Nc1ccc(OC[C@](C)(O)C(=O)Nc2ccc([N+](=O)[O-])c(C(F)(F)F)c2)cc1 [Andarine] | 1.18 | 1.18
C[C@H]1CCC/C=C/[C@@H]2C[C@H](O)C[C@H]2[C@H](O)/C=C/C(=O)O1 [Brefeldin A] | 0.269 | 0.277
CCCN1CCO[C@@H]2c3cc(O)ccc3OC[C@H]21 | 0.95 | 1.01
COc1ccc(C(CN(C)C)C2(O)CCCCC2)cc1 (stereo not given) [Venlafaxine] | 1.21 | 1
CC1(C)CC(O)CC(C)(C)N1[O] [Tempol] | 0.982 | 1.06
O=[N+]([O-])/C=C/c1ccc2c(c1)OCO2 | 0.477 | 0.113
CN1c2ccccc2C(NCCCCCCC(=O)O)c2ccc(Cl)cc2S1(=O)=O (stereo not given) [Tianeptine sodium] | 1.15 | 1.02
Cc1cccc(C)c1NC1=NCCCS1 [Xylazine HCl] | 0.823 | 0.79
CC(C)NCC(O)c1ccccc1Cl (stereo not given) [Clorprenaline HCl] | 0.911 | 0.968
CCNC(=O)C[C@@H]1N=C(c2ccc(Cl)cc2)c2cc(OC)ccc2-n2c(C)nnc21 | 0.715 | 0.794
CC(C)=CCC[C@]1(C)C=Cc2c(O)c3c(c(CC=C(C)C)c2O1)O[C@]12C(=C[C@@H]4C[C@H]1C(C)(C)O[C@@]2(C/C=C(/C)C(=O)O)C4=O)C3=O [Gambogic Acid] | 0.0971 | 0.0282
CCOc1ccccc1-n1c(C(C)N2CCN(C(=O)COc3ccc(Cl)cc3)CC2)nc2ccccc2c1=O (stereo not given) [Erastin] | 0.45 | 0.0976
CN1CCN(c2nc3ccccc3nc2Cl)CC1 | 1.15 | 0.988
[O-][n+]1ccccc1[S-].[O-][n+]1ccccc1[S-].[Zn+2] [Zinc Pyrithione] | 0.0671 | 0.0336
COc1cc(OC)c(OC)cc1C=O [Asaraldehyde] | 1.16 | 1.15
O=C(O[C@H]1C[N+]2(CCCOc3ccccc3)CCC1CC2)C(O)(c1cccs1)c1cccs1 [Aclidinium Bromide] | 0.952 | 0.927
COC[C@H]1OC(=O)c2coc3c2[C@@]1(C)C1=C(C3=O)[C@@H]2CCC(=O)[C@@]2(C)C[C@H]1OC(C)=O [Wortmannin] | 0.744 | 0.149
